The values that follow come from PubChem BioAssay AID779 (Sanford-Burnham Center for Chemical Genomics, 2007).

The source made the active and inactive calls. How the calls were made is not given here.

A short description of this experiment: PLAP enzyme activity inhibition – biochemical, colorimetric, counter-screen, dose response (AID 779). To be noted: colorimetric OD read-out. In general terms: A counterscreen serves to expose hits that act by an unwanted route or on another target.
As a reminder, the IC50 is the concentration needed to halve the response being measured. On to `COc1ccc(C(=O)CN2CCOCC2)cc1F`, for which the IC50 was > 50 µM (inactive).

In the case of `CN1/C(=C\C=C\C2=[N+](C)c3ccc4ccccc4c3C2(C)C)C(C)(C)c2ccccc21`, the IC50 was > 50 µM (inactive).

Turning to `Cc1cc(C=C2C(=O)N(C)C(=S)N(C)C2=O)c(C)n1C1CCCCC1`, the IC50 was > 50 µM (inactive).

As to `CCCCOP(=O)(OCCCC)/C(C#N)=C(/C)O`, the IC50 was > 50 µM (inactive).

In the case of `CC(=O)OC1(c2ccc(C)cc2)CN2CCC1c1ccccc12` (stereo not given), the IC50 was > 50 µM (inactive).
